As usually defined, the AC50 is the concentration at which the activity in the assay is half-maximal.

Consider 20 molecules from PubChem BioAssay (EPA / NIEHS).

SMILES strings stand for the structures. Several values for one entry are separate records, joined by “and”; a condition that tells them apart may be missing. Equal entries are not always repeated. Inconclusive results are not listed. Where a structure was tested more than once in an assay, its records may differ in their call. Activity calls are given as the source filed them. The calls were made as follows: active = hit-call score of the fitted dose curve at least 0.9, where 1 is the maximum; inconclusive = response in the unintended direction; inactive = score below 0.9.

Test [1] can be described thus: Tanguay_ZF_120hpf_YSE_legacy: (Legacy) Oregon State University Tanguay Lab 120 Hour Post-fertilization zebrafish Assay for Yolk Sac Edema (AID 2283634).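 As to AC50: actives raise the incidence of yolk sac edema above the DMSO baseline.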 The method, boiled down: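 Presence or absence of yolk sac edema was recorded at 120 hpf in surviving larvae. These were wild-type Tropical 5D embryos, chorion removed at 4 hpf, held in static exposure at 28C from 6 hpf with 0.64% DMSO vehicle.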

Test [2] can be described thus: Tanguay_ZF_120hpf_AXIS_legacy: (Legacy) Oregon State University Tanguay Lab 120 Hour Post-fertilization zebrafish Assay for Body Axis Malformation (AID 2283635).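 As to AC50: potency for an increased fraction of larvae scored with body axis malformation.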 The method, boiled down:
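Binary scoring of axis defects at 120 hpf under brightfield, fitted positive versus DMSO. Tropical 5D embryos, chorion removed by pronase at 4 hpf, were singly exposed in sealed, dark plates at 28C from 6 hpf; DMSO 0.64% final.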

The nature of test [3]: Tanguay_ZF_120hpf_EYE_legacy: (Legacy) Oregon State University Tanguay Lab 120 Hour Post-fertilization zebrafish Assay for Eye Malformation (AID 2283636).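 Also: binary presence or absence of eye malformation scored by brightfield in 120 hpf larvae.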 A digest of the protocol:
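Dechorionated Tropical 5D zebrafish embryos, one per well from 6 hpf, static exposure to 120 hpf at 28C, 0.64% DMSO. Eye malformation scored present/absent by brightfield; dead embryos not scored.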

Test [4] in a line: Tanguay_ZF_120hpf_SNOU_legacy: (Legacy) Oregon State University Tanguay Lab 120 Hour Post-fertilization zebrafish Assay for Snout Malformation (AID 2283637). The method, boiled down:
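Dechorionated tropical 5D wild-type zebrafish embryos exposed statically from 6 to 120 hpf at 28C, one per well, in 0.64% DMSO. Snout malformation scored as present/absent by brightfield at 120 hpf; dead embryos not scored.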

Test [5] is described as follows: Tanguay_ZF_120hpf_JAW_legacy: (Legacy) Oregon State University Tanguay Lab 120 Hour Post-fertilization zebrafish Assay for Jaw Malformation (AID 2283638).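 As to AC50: active means more embryos with jaw malformation than DMSO controls.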 The method, boiled down: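 Binary jaw-malformation call at 120 hpf by brightfield microscopy. Embryos (Tropical 5D strain, chorion removed at 4 hpf) were dosed statically at 6 hpf, one per well, at 28C with 0.64% DMSO. Embryos that died were not scored.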

Test [6] can be described thus: Tanguay_ZF_120hpf_OTIC_legacy: (Legacy) Oregon State University Tanguay Lab 120 Hour Post-fertilization zebrafish Assay for Otic Vesicle Malformation (AID 2283639). A digest of the protocol:
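Otic vesicle malformation is read as a yes/no morphology call at 120 hpf. Exposure is static at 28C with 0.64% (vol/vol) DMSO; embryos that die are excluded from non-mortality endpoints.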

Test [7] in a line: Tanguay_ZF_120hpf_PE_legacy: (Legacy) Oregon State University Tanguay Lab 120 Hour Post-fertilization zebrafish Assay for Pericardial Edema (AID 2283640).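 As to AC50: potency for increased incidence of pericardial edema versus DMSO baseline.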 A digest of the protocol:
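Scoring was binary, by brightfield microscopy at 120 hpf, and skipped where mortality occurred. Wild-type embryos were kept under sealed, foil-covered static exposure at 28C in 0.64% (vol/vol) DMSO.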

A short description of test [8]: Tanguay_ZF_120hpf_BRAI_legacy: (Legacy) Oregon State University Tanguay Lab 120 Hour Post-fertilization zebrafish Assay for Brain Malformation (AID 2283641). The method, boiled down: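 Binary brightfield scoring of brain malformation at 120 hpf in Tropical 5D larvae held under static exposure at 28C (0.64% v/v DMSO), non-mortality endpoints skipped if dead. Positive control: 5uM trimethyltin chloride; fit versus DMSO.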

Test [9] is described as follows: Tanguay_ZF_120hpf_MORT_legacy: (Legacy) Oregon State University Tanguay Lab 120 Hour Post-fertilization zebrafish Assay for Mortality (AID 2283633). The method, boiled down:
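Static waterborne exposure from 6 to 120 hpf at 28C of single dechorionated wild-type (5D) embryos per well, 0.64% DMSO final. Death recorded present/absent by brightfield at 24 and 120 hpf.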

Test [10] in a line: Tanguay_ZF_120hpf_SOMI_legacy: (Legacy) Oregon State University Tanguay Lab 120 Hour Post-fertilization zebrafish Assay for Somite Malformation (AID 2283647). The method, boiled down:
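Binary somite-defect scoring at 120 hpf, omitted for embryos that died, in wild-type (Tropical 5D) zebrafish with chorion removed by pronase at 4 hpf; static exposure began 6 hpf, single embryos per well, 28C, 0.64% DMSO; fitted positive versus DMSO.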

For `O=C1c2ccccc2C(=O)N1SC(Cl)(Cl)Cl`, the call in test [1], in test [2], in test [3], in test [4], in [5] and in test [6] was inactive. The result in test [7] and in test [8] was inactive.

For `O=C(O)CCCOc1ccc(Cl)cc1Cl`, the call in test [9], in test [3], in [4], in test [5], in test [8] and in [10] was inactive. The AC50 in test [1] was 42.6 µM (active); in test [2], 48.7 µM (active); in test [7], 24.2 µM (active).

Consider `O=C(O)C(F)(F)C(F)(F)C(F)(F)C(F)(F)C(F)(F)C(F)(F)C(F)(F)F`, for which the molecule was called inactive in test [9], in test [1], in test [2], in [3], in [4] and in [5]. Also, the call in [6], in test [7], in [8] and in [10] was inactive.

For the molecule `O=S1OCC2C(CO1)C1(Cl)C(Cl)=C(Cl)C2(Cl)C1(Cl)Cl` (configuration not stated), the call in test [1], in test [2], in [3], in test [4], in test [5] and in test [6] was inactive. Moreover, the call in test [7], in [8] and in [10] was inactive.

For `CN1CSC(=S)N(C)C1`, the AC50 in test [1] is 26.6 µM (active); in test [2], 21.3 µM (active); in [3] it was 34.9 µM (active); in test [4] it was 24.9 µM (active); in test [5] it was 8.18 µM (active); in test [7], 35 µM (active). Moreover, the molecule was called inactive in test [6], in [8] and in test [10].

As for `CC[C@H](C)[C@H]1O[C@]2(C=C[C@@H]1C)C[C@@H]1C[C@@H](C/C=C(\C)[C@@H](O[C@H]3C[C@H](OC)[C@@H](O[C@H]4C[C@H](OC)[C@@H](O)[C@H](C)O4)[C@H](C)O3)[C@@H](C)/C=C/C=C3\CO[C@@H]4[C@H](O)C(C)=C[C@@H](C(=O)O1)[C@]34O)O2` (tested in a mixture with another compound), the molecule was classed as inactive in test [1], in test [3], in test [5], in [6] and in [10]. Also, the AC50 in [2] was 8.9 µM (active); in [4], 0.934 µM (active); in test [7] it was 0.808 µM (active); in test [8], 15.6 µM (active).

With `ClC1C(Cl)C(Cl)C(Cl)C(Cl)C1Cl` (configuration not stated), the call in [9], in [1], in test [2], in [3], in [4] and in [5] was inactive. Besides, the call in [6], in test [7], in test [8] and in test [10] was inactive.

As to `O=[N+]([O-])c1c(Cl)c(Cl)c(Cl)c(Cl)c1Cl`, the call in test [1], in test [2], in test [3], in [4], in test [5] and in [6] was inactive. Also, the result in [7], in test [8] and in test [10] was inactive.

Turning to `N#CN`, the result in [1], in [2], in test [3], in test [4], in test [5] and in [6] was inactive. Further, the call in test [7], in [8] and in test [10] was inactive.

Consider `O=S(=O)(O)C(F)(F)C(F)(F)C(F)(F)C(F)(F)C(F)(F)C(F)(F)C(F)(F)C(F)(F)F`, for which the AC50 was 19.8 µM (active) and 7.26 µM (active) and 41.3 µM (active) in [1]; 25 µM (active) and 42.3 µM (active) and 42.2 µM (active) in test [2]; 37 µM (active) in [3]; 25.1 µM (active) and 33.2 µM (active) in [4]; 26.5 µM (active) and 43.5 µM (active) in test [5]; 47.5 µM (active) in [6]. The AC50 is 14.5 µM (active) and 36.8 µM (active) in [7]; 34.2 µM (active) in test [8]; 33.8 µM (active) in [10]. The molecule was classed as inactive in test [1], in test [2], in test [3], in test [4], in [5] and in test [6]. In addition, the molecule was called inactive in [7], in test [8] and in test [10].

As for `COP(=S)(OC)Oc1ccc(SC)c(C)c1`, the outcome in test [1], in test [2], in test [3], in test [4], in test [5] and in test [6] was inactive. For the same molecule, the call in test [7] and in test [8] was inactive.

For `CCCN(CCOc1c(Cl)cc(Cl)cc1Cl)C(=O)n1ccnc1`, the molecule was called inactive in [1], in test [2], in [3], in test [4], in test [5] and in [6]. Besides, the result in [7], in test [8] and in [10] was inactive.

On to `CC(C)(C)C(O)C(Oc1ccc(Cl)cc1)n1cncn1` (configuration not stated), for which the AC50 in test [1] was 40.2 µM (active) and 31 µM (active) and 43.9 µM (active); in [2] it was 40.7 µM (active) and 31.9 µM (active) and 48.1 µM (active); in test [3], 43.8 µM (active) and 32.4 µM (active) and 39.9 µM (active); in [4], 33.7 µM (active) and 47.3 µM (active); in test [5] it was 32 µM (active) and 51.8 µM (active); in test [6] it was 46.2 µM (active) and 33 µM (active) and 45.3 µM (active). The AC50 was 47.5 µM (active) and 32.6 µM (active) and 43.3 µM (active) in test [7]; 49.8 µM (active) and 33.6 µM (active) and 48.3 µM (active) in test [8]; 46 µM (active) in test [10]. Besides, the outcome in test [4], in test [5] and in test [10] was inactive.

Take `C[C@H]1[C@H](c2ccc(Cl)cc2)SC(=O)N1C(=O)NC1CCCCC1`: the outcome in [1], in [2], in test [3], in test [4], in [5] and in test [6] was inactive. Moreover, the molecule was classed as inactive in [7], in test [8] and in test [10].

Turning to `O=C(Nc1ccccc1)Nc1cnns1`, the molecule was classed as inactive in [1], in test [2], in [3], in [4], in test [5] and in [6]. Further, the outcome in [7], in [8] and in [10] was inactive.

In the case of `Oc1ccc(Cl)cc1Cc1ccccc1`, the result in test [1], in test [2], in test [3], in [4], in test [5] and in [6] was inactive. Besides, the outcome in test [7], in [8] and in [10] was inactive.

For the molecule `CC(C)(C)C(O)/C(=C\c1ccc(Cl)cc1Cl)n1cncn1` (configuration not stated), the AC50 in test [1] is 34.4 µM (active); in test [2] it was 70.7 µM (active); in test [3], 37.4 µM (active); in test [4], 30.9 µM (active); in test [5], 25 µM (active); in test [6] it was 11.6 µM (active). Also, the AC50 was 42.4 µM (active) in test [7] and 8.24 µM (active) in [8]. The outcome in [10] was inactive.

As for `CCC(C)(NC(=O)c1cc(Cl)c(C)c(Cl)c1)C(=O)CCl` (configuration not stated), the AC50 in test [1] is 26.1 µM (active); in [3] it was 28.2 µM (active); in test [4] it was 25.4 µM (active). The molecule was called inactive in test [2], in [5], in test [6], in test [7] and in test [8].

Take `CNC(=O)/C=C(\C)OP(=O)(OC)OC`: the molecule was called inactive in test [9], in test [1], in [2], in test [3], in test [4] and in [5]. Besides, the molecule was classed as inactive in test [6], in test [7], in test [8] and in test [10].

For `CCOC1Oc2ccc(OS(C)(=O)=O)cc2C1(C)C` (configuration not stated), the molecule was called inactive in [1], in test [2], in test [3], in [4], in test [5] and in [6]. The outcome in test [7], in test [8] and in test [10] was inactive.
